Source: PubChem BioAssay AID488809 (Broad Institute, 2010)
Results with a measured potency or affinity are listed apart. Inconclusive results are not listed. Calls of active or inactive are those of the source. The rule behind the calls is not given here.

Test: cytotoxicity in NIH-3T3 fibroblasts, dose response, cytotoxicity control for antifungal drug resistance project, cell-based, Alamar Blue, fluconazole, dry powder (AID 488809)
Details: NIH-3T3 fibroblasts + fluconazole, Alamar Blue viability, 48 h; series mostly up to 26 µM

SMILES	outcome
CNC(=O)Cn1nc(-c2ccccc2)c2ccccc21	inactive
CCCNC(=O)Cn1nc(-c2ccccc2)c2ccccc21	inactive
COC(=O)Cn1nc(-c2ccc(C)cc2)c2ccccc21	inactive
Cc1ccc(C(=O)N2CCN(c3ccnc4cc(Cl)ccc34)CC2)cc1	inactive
CC1CCN(C(=O)Cn2c3ccccc3c3nc4n(c(=O)c32)CCS4)CC1	inactive
